Data: PubChem BioAssay (Tox21)
“And” between values parts separate entries of the source, which are not always exact repeats. Equal values may be shown once. Records with an inconclusive call do not appear. Unmarked numbers belong to inactive results. The source made the active and inactive calls. Unless noted, calls follow the shape of the dose curve; as a rule, active = well fitted cell-killing curve with a large enough effect in the repeat runs; inconclusive = weak or mixed curves, or effect the other way; inactive = no such curve, though single readings can be large or run the other way.

Assay: qHTS assay to identify small molecule agonists of the endoplasmic reticulum stress response signaling pathway (AID 1159516; active = well fitted activation curve with a large enough effect in the signal ratio in the repeat runs, not every such curve was filed as active; the % refers to the signal ratio)
Details: ESRE-bla HeLa, ER stress beta-lactamase reporter, 5 h; series mostly up to 61 µM; activation: at the top concentration
In short: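 ER stress element reporter (bla) in HeLa. 1,500 cells/well, overnight attachment; 5 hr compound; 2 hr RT substrate; dual-emission fluorescence.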
% is scaled to controls: 0 for no effect and ±100 for the full control effect.

Question: Which “activation” value does the source give for O=C(OC(=O)c1ccccc1)c1ccccc1 here?
Answer: 1.21% [at 78.8 µM]

Question: With O=c1c(O)c(-c2ccc(O)cc2)oc2cc(O)cc(O)c12 as the compound, how does the “activation” value read?
Answer: 0.322%

Question: For CS(=O)(=O)c1ccc(-c2cn3ccccc3n2)cc1, which “activation” value is on record?
Answer: -1.56%

Question: For CCCCCCCC/C=C\CCCCCCCCCCCC(=O)O, which “activation” value is on record?
Answer: 3.04% [at 78.8 µM]

Question: With CCCCC(CC)CN (stereo not drawn) as the compound, how does the “activation” value read?
Answer: -2.82% [at 78.8 µM]

Question: With C[C@@H](O[C@H]1OCCN(Cc2n[nH]c(=O)[nH]2)[C@H]1c1ccc(F)cc1)c1cc(C(F)(F)F)cc(C(F)(F)F)c1 as the compound, how does the “activation” value read?
Answer: -1.56%

Question: For c1ccc2c(c1)CCc1ccccc1N2, which Potency is on record?
Answer: inactive

Question: For C(=C\c1ccccc1)/c1ccccc1, which “activation” value is on record?
Answer: -1.68% [at 78.8 µM]

Question: With C=C/C(C)=C/C/C=C(\C)CCC=C(C)C as the compound, how does the “activation” value read?
Answer: -9.15%

Question: With CC(C)Nc1cccnc1N1CCN(C(=O)c2cc3cc(NS(C)(=O)=O)ccc3[nH]2)CC1 as the compound, how does the “activation” value read?
Answer: -0.841%

Question: With O=C(O)c1cccc(-c2noc(-c3ccccc3F)n2)c1 as the compound, how does the “activation” value read?
Answer: -3.69%

Question: For CCOC(=O)c1ccc(O)c(O)c1, which “activation” value is on record?
Answer: 2.22%

Question: With CC(C)=CCC/C(C)=C/CC/C(C)=C/CCC(=O)OC/C=C(\C)CCC=C(C)C as the compound, how does the “activation” value read?
Answer: 3.54%

Question: Which “activation” value does the source give for C=Cc1ccc(S(=O)(=O)O)cc1 here?
Answer: -1.97%

Question: For Cc1ccc2c(Br)cc(Br)c(O)c2n1, which “activation” value is on record?
Answer: -1.9%

Question: With C[C@@H](CN(C)C)CN1c2ccccc2Sc2ccccc21 as the compound, how does the “activation” value read?
Answer: -2.56%

Question: With CC(CCC(=O)O)C(=O)O (stereo not drawn) as the compound, how does the “activation” value read?
Answer: 2.52%

Question: For CCC(C)COC(C)=O (stereo not drawn), which “activation” value is on record?
Answer: 0.377%

Question: For CC1(CN2CCC(n3c(=O)[nH]c4ccccc43)CC2)OCc2ccccc2-n2cccc21 (stereo not drawn), which “activation” value is on record?
Answer: -6.7%

Question: For CCC1CO1 (stereo not drawn), which “activation” value is on record?
Answer: 0.028%

Question: Which “activation” value does the source give for CCCCCCC(C)(C)C(=O)O here?
Answer: 0.512%

Question: With C=C(C)C(=O)OCCCCCCCCCCCCC as the compound, how does the “activation” value read?
Answer: 0.433%

Question: For Cc1cccc(O)c1N, which “activation” value is on record?
Answer: -0.826% [at 78.8 µM]

Question: Which “activation” value does the source give for CCCCCC#CC(=O)OC here?
Answer: -1.41%

Question: With CNC(=O)c1cnn(-c2nc(N)c3ncn([C@@H]4O[C@H](CO)[C@@H](O)[C@H]4O)c3n2)c1 as the compound, how does the “activation” value read?
Answer: 0.539%

Question: With CCCCOc1ccc(OCCCN2CCOCC2)cc1 as the compound, how does the “activation” value read?
Answer: -1.84%

Question: Which “activation” value does the source give for C1COC1 here?
Answer: -0.0369%

Question: For CC(=O)NC1(c2cccc(F)c2)CCN(CC[C@@]2(c3ccc(Cl)c(Cl)c3)CN(c3ccccc3)C(=O)CO2)CC1, which “activation” value is on record?
Answer: -4.62%

Assay: qHTS assay to identify small molecule agonists of the endoplasmic reticulum stress response signaling pathway - cell viability counter screen (AID 1159517; calls by dose curve; also: nearly all actives have a fitted effect of over 50% in size; also: potency is read from the fitted curve at half-maximal effect;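 as to activity change, negative = cytotoxicity: HeLa cells carrying an ER stress response element beta-lactamase reporter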)
Details: ESRE-bla HeLa viability, CellTiter-Glo luminescence, 5 h; series mostly up to 61 µM; activity change, negative = cytotoxicity: at the top concentration
In short: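 ESRE-bla HeLa cells, 1,500 per well, seeded overnight then treated with compounds for 5 hr at 37 C. After the beta-lactamase read, viability in the same wells is measured by CellTiter-Glo luminescence after 30 min at room temperature.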

Question: Which Potency does the source give for CC(C)c1nc(CN(C)C(=O)N[C@H](C(=O)N[C@@H](Cc2ccccc2)C[C@H](O)[C@H](Cc2ccccc2)NC(=O)OCc2cncs2)C(C)C)cs1 here?
Answer: 15.1 µM (active)

Question: Which “activity change, negative = cytotoxicity” value does the source give for CC1=C(Br)C(=O)C(Br)=C/C1=C(/c1ccccc1S(=O)(=O)O)c1cc(Br)c(O)c(Br)c1C here?
Answer: -19.3%

Question: Which “activity change, negative = cytotoxicity” value does the source give for Cc1cc(C)cc(N)c1 here?
Answer: 16.8% [at 78.8 µM]

Question: For C[C@@H]1CC(=O)NN=C1c1ccc(NN=C(C#N)C#N)cc1, which Potency is on record?
Answer: inactive

Question: With CC(C)=CCC/C(C)=C/CC/C(C)=C/C(=O)OCC(=O)[C@@]1(O)CC[C@H]2[C@@H]3CCC4=CC(=O)C=C[C@]4(C)[C@H]3[C@@H](O)C[C@@]21C as the compound, how does the “activity change, negative = cytotoxicity” value read?
Answer: -7.47%

Question: With CC/C=C1/OC(=O)c2ccccc21 as the compound, how does the “activity change, negative = cytotoxicity” value read?
Answer: -6.54%

Question: For CC[N+](CC)(CCNC(=O)C(=O)NCC[N+](CC)(CC)Cc1ccccc1Cl)Cc1ccccc1Cl, which “activity change, negative = cytotoxicity” value is on record?
Answer: -9.99%

Question: Which “activity change, negative = cytotoxicity” value does the source give for O=C1NC(=O)c2cc([N+](=O)[O-])ccc21 here?
Answer: 13% [at 78.8 µM]

Question: With C=CC(=O)[O-].C=CC(=O)[O-].[Zn+2] as the compound, how does the “activity change, negative = cytotoxicity” value read?
Answer: 32.5%

Question: For CC[C@]1(O)C[C@H]2CN(CCc3c([nH]c4ccccc34)[C@@](C(=O)OC)(c3cc4c(cc3OC)N(C=O)[C@H]3[C@@](O)(C(=O)OC)[C@H](OC(C)=O)[C@]5(CC)C=CCN6CC[C@]43[C@@H]65)C2)C1, which “activity change, negative = cytotoxicity” value is on record?
Answer: 4.36%

Assay: qHTS assay to identify small molecule antagonists of the retinoid-related orphan receptor gamma (ROR-gamma) signaling pathway - cell viability counter screen (AID 1159520); also: nearly all actives have a fitted effect of over 50% in size; also: potency is read from the fitted curve at half-maximal effect
Details: Tet-on RORgamma CHO cells viability, ATP luminescence, 16 h; series mostly up to 92.4 µM; activity, negative = cytotoxicity: at the top concentration
In short: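 Tet-on ROR gamma CHO cells were given compounds for 2 hr, then doxycycline hyclate at 1 uM final, and incubated 16 hr at 37 C. Viability was measured as ATP content by CellTiter-Glo luminescence.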

Question: For O=C(OC(=O)c1ccccc1)c1ccccc1, which “activity, negative = cytotoxicity” value is on record?
Answer: -3.06%

Question: With O=c1c(O)c(-c2ccc(O)cc2)oc2cc(O)cc(O)c12 as the compound, how does the Potency read?
Answer: inactive

Question: Which “activity, negative = cytotoxicity” value does the source give for CCCCCCCC/C=C\CCCCCCCCCCCC(=O)O here?
Answer: -1.4%

Question: Which “activity, negative = cytotoxicity” value does the source give for CCCCC(CC)CN (stereo not drawn) here?
Answer: 3.91%

Question: Which Potency does the source give for C[C@@H](O[C@H]1OCCN(Cc2n[nH]c(=O)[nH]2)[C@H]1c1ccc(F)cc1)c1cc(C(F)(F)F)cc(C(F)(F)F)c1 here?
Answer: 26.6 µM (active)

Question: With c1ccc2c(c1)CCc1ccccc1N2 as the compound, how does the “activity, negative = cytotoxicity” value read?
Answer: -16.3% [at 42.5 µM]

Question: With CC(C)c1nc(CN(C)C(=O)N[C@H](C(=O)N[C@@H](Cc2ccccc2)C[C@H](O)[C@H](Cc2ccccc2)NC(=O)OCc2cncs2)C(C)C)cs1 as the compound, how does the “activity, negative = cytotoxicity” value read?
Answer: -3.41% [at 42.5 µM]

Question: With C(=C\c1ccccc1)/c1ccccc1 as the compound, how does the “activity, negative = cytotoxicity” value read?
Answer: 1.1%

Question: Which “activity, negative = cytotoxicity” value does the source give for C=C/C(C)=C/C/C=C(\C)CCC=C(C)C here?
Answer: -2.3%

Question: Which “activity, negative = cytotoxicity” value does the source give for Cc1ccc(Cl)c(Nc2ccccc2C(=O)O)c1Cl here?
Answer: 1.16% [at 42.5 µM]

Question: With CC(C)Nc1cccnc1N1CCN(C(=O)c2cc3cc(NS(C)(=O)=O)ccc3[nH]2)CC1 as the compound, how does the “activity, negative = cytotoxicity” value read?
Answer: 1.99% [at 42.5 µM]

Question: With O=C(O)c1cccc(-c2noc(-c3ccccc3F)n2)c1 as the compound, how does the “activity, negative = cytotoxicity” value read?
Answer: -9.77% [at 42.5 µM]

Question: With CCOC(=O)c1ccc(O)c(O)c1 as the compound, how does the “activity, negative = cytotoxicity” value read?
Answer: 3.26% [at 42.5 µM]

Question: With CC1=C(Br)C(=O)C(Br)=C/C1=C(/c1ccccc1S(=O)(=O)O)c1cc(Br)c(O)c(Br)c1C as the compound, how does the Potency read?
Answer: 16.5 µM (active)

Question: For CC(C)=CCC/C(C)=C/CC/C(C)=C/CCC(=O)OC/C=C(\C)CCC=C(C)C, which “activity, negative = cytotoxicity” value is on record?
Answer: 0.775% [at 42.5 µM]

Question: With Cc1cc(C)cc(N)c1 as the compound, how does the “activity, negative = cytotoxicity” value read?
Answer: 5.93%

Question: With C[C@@H]1CC(=O)NN=C1c1ccc(NN=C(C#N)C#N)cc1 as the compound, how does the Potency read?
Answer: 2.98 µM (active) and 2.11 µM (active)

Question: With C=Cc1ccc(S(=O)(=O)O)cc1 as the compound, how does the “activity, negative = cytotoxicity” value read?
Answer: -15.9%

Question: With CC(C)=CCC/C(C)=C/CC/C(C)=C/C(=O)OCC(=O)[C@@]1(O)CC[C@H]2[C@@H]3CCC4=CC(=O)C=C[C@]4(C)[C@H]3[C@@H](O)C[C@@]21C as the compound, how does the “activity, negative = cytotoxicity” value read?
Answer: -18.9% [at 42.5 µM]

Question: Which “activity, negative = cytotoxicity” value does the source give for CC(CCC(=O)O)C(=O)O (stereo not drawn) here?
Answer: 1.07%

Question: With CC/C=C1/OC(=O)c2ccccc21 as the compound, how does the “activity, negative = cytotoxicity” value read?
Answer: 5.04%

Question: For CCC(C)COC(C)=O (stereo not drawn), which “activity, negative = cytotoxicity” value is on record?
Answer: 2.18%

Question: For CCOC(=O)c1ccc(C#Cc2ccc3c(c2)C(C)(C)CCS3)nc1, which “activity, negative = cytotoxicity” value is on record?
Answer: -0.441% [at 42.5 µM]

Question: For CC[N+](CC)(CCNC(=O)C(=O)NCC[N+](CC)(CC)Cc1ccccc1Cl)Cc1ccccc1Cl, which “activity, negative = cytotoxicity” value is on record?
Answer: 0.188% [at 42.5 µM]

Question: With O=C1NC(=O)c2cc([N+](=O)[O-])ccc21 as the compound, how does the “activity, negative = cytotoxicity” value read?
Answer: -0.369%

Question: With CCC1CO1 (stereo not drawn) as the compound, how does the “activity, negative = cytotoxicity” value read?
Answer: 3.7%

Question: Which “activity, negative = cytotoxicity” value does the source give for C=CC(=O)[O-].C=CC(=O)[O-].[Zn+2] here?
Answer: 4.23%

Question: For CCCCCCC(C)(C)C(=O)O, which “activity, negative = cytotoxicity” value is on record?
Answer: 0.573%

Question: For C=C(C)C(=O)OCCCCCCCCCCCCC, which “activity, negative = cytotoxicity” value is on record?
Answer: -10.4%

Question: With Cc1cccc(O)c1N as the compound, how does the “activity, negative = cytotoxicity” value read?
Answer: -14.2%

Question: With CCCCCC#CC(=O)OC as the compound, how does the “activity, negative = cytotoxicity” value read?
Answer: -0.783%

Question: With CC[C@]1(O)C[C@H]2CN(CCc3c([nH]c4ccccc34)[C@@](C(=O)OC)(c3cc4c(cc3OC)N(C=O)[C@H]3[C@@](O)(C(=O)OC)[C@H](OC(C)=O)[C@]5(CC)C=CCN6CC[C@]43[C@@H]65)C2)C1 as the compound, how does the “activity, negative = cytotoxicity” value read?
Answer: -11.1% [at 42.5 µM]

Question: Which “activity, negative = cytotoxicity” value does the source give for CNC(=O)c1cnn(-c2nc(N)c3ncn([C@@H]4O[C@H](CO)[C@@H](O)[C@H]4O)c3n2)c1 here?
Answer: 0.15% [at 42.5 µM]

Question: With CCCCOc1ccc(OCCCN2CCOCC2)cc1 as the compound, how does the “activity, negative = cytotoxicity” value read?
Answer: -5.97% [at 42.5 µM]

Question: With C1COC1 as the compound, how does the “activity, negative = cytotoxicity” value read?
Answer: 1.18%
